SMILES strings stand for the structures. Hit rate of the full screen: of about 330,000 compounds, about 7,300 (2.2%) were called active.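 The calls were made as follows: active = inhibition of at least 40%; inactive = the rest.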 What follows is part of a selection rich in actives, with near analogues and random picks from the rest.

This assay in a line: growth inhibitors of tim10-1 mutant yeast, primary screen, luminescence, uHTS (AID 463190).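 Also: mutant grown at 25 °C; 0% = DMSO wells with yeast and 100% = wells holding no yeast.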 The settings on record: S. cerevisiae tim10-1 ts strain growth, BacTiter-Glo, 24 h; at 20 µM; hits give high values.
One may read the inhibition as the drop in the measured response relative to a control, in per cent. Take `CC(Sc1nn(-c2ccc(Cl)cc2)c(=S)s1)C(=O)NCC1CCCO1` (stereo unspecified): the inhibition was 25.6% (inactive).

For the compound `COc1ccc(CNC(=O)C2(CC3CC(c4ccccc4)=NO3)CCN(C(=O)c3cccc(O)c3)CC2)cc1` (stereo unspecified), the inhibition is 2.25% (inactive).

Turning to `CCC1CCCCN1S(=O)(=O)Cc1ccccc1Cl` (stereo unspecified), the inhibition was 25.3% (inactive).

With `Cc1ccc(S(=O)(=O)N(Cc2cccc([N+](=O)[O-])c2)C(=O)N2CCN(C)CC2)cc1`, the inhibition is 26.5% (inactive).

On to `CCCCCCC(=O)N(O)C1CC(=O)N(c2ccccc2)C1=O` (stereo unspecified), for which the inhibition is 33.7% (inactive).

Regarding `O=C(OCC(=O)N1CCN(c2ccccc2)CC1)c1ccc([N+](=O)[O-])s1`, the inhibition is 11.9% (inactive).

Consider `O=C(CSc1ccc(C(F)(F)F)cc1[N+](=O)[O-])NCCOc1ccccc1`, for which the inhibition was 8.09% (inactive).

`COc1cc(/C=N/NC(=O)Cc2ccccc2)cc(OC)c1OC`: the inhibition is 2.14% (inactive).

On to `N/C(=N\OC(=O)N1c2ccccc2Sc2ccccc21)c1ccc(Br)cc1`, for which the inhibition was 8.49% (inactive).

With `COc1ccc(-c2ccc3nnc(SCC(=O)Nc4ccc(NC(C)=O)cc4)n3n2)cc1`, the inhibition was -13% (inactive).

As for `Cc1ccc(NS(=O)(=O)c2c(C)[nH]c(=O)[nH]c2=O)cc1C`, the inhibition is 0.26% (inactive).

In the case of `COc1ccc(C(=O)CN2C(=O)NC3(CCc4ccccc43)C2=O)c(OC)c1` (stereo unspecified), the inhibition was -9.01% (inactive).

`C=CCn1c(SCC(=O)Nc2ccc(NC(C)=O)cc2)nc2sc(C)c(C)c2c1=O`: the inhibition is 15.8% (inactive).

Regarding `COC(C(=O)NCc1ccccc1C)c1ccccc1` (stereo unspecified), the inhibition is -2.01% (inactive).

As for `CCOC(=O)Cc1csc(SCC(=O)Nc2ccc(C)cc2F)n1`, the inhibition was 18.9% (inactive).

With `O=C(NCCN1C(=O)S/C(=C\c2cccnc2)C1=O)c1cccc(OC(F)F)c1`, the inhibition was 40.4% (active).

`COc1ccc2oc(-c3cccc(NC(=O)CSc4ccc(Cl)cc4)c3)nc2c1`: the inhibition was 21.6% (inactive).

`CCOC(=O)C(Cc1ccccc1)NC(=O)CCC(=O)c1ccc(OC)cc1` (stereo unspecified): the inhibition is 23.1% (inactive).

With `NC(=O)C1=C[C@@H](c2ccc3c(c2)OCO3)C[C@@H](OCCCCO)O1`, the inhibition is -9.86% (inactive).

With `COc1ccc(C2CC(c3ccc(C)cc3)Nc3ncnn32)cc1` (stereo unspecified), the inhibition was 31.2% (inactive).

As for `Fc1cccc(Cl)c1CSc1ccc(-c2ccco2)nn1`, the inhibition was 45.4% (active).

In the case of `Cc1[nH][nH]c(=O)c1C(c1ccc(-c2ccc(Cl)cc2)o1)c1c(C)[nH][nH]c1=O`, the inhibition is 67.1% (active).

For `C[N+]1(CC(O)COc2ccccc2)CCN(C(=O)c2ccc([N+](=O)[O-])cc2)CC1` (stereo unspecified), the inhibition was -0.233% (inactive).

For `COC(=O)CSc1nnc(NC(=O)CCc2ccccc2)s1`, the inhibition is 17.2% (inactive).

Consider `COc1cccc(C(=O)NNC(=O)c2cccc(F)c2)c1`, for which the inhibition was -28.3% (inactive).

Turning to `COc1ccc(C(C#N)(CC(=O)O)c2cnccn2)cc1OC` (stereo unspecified), the inhibition is -2.88% (inactive).

Regarding `O=C(CCc1ccc(S(=O)(=O)N2CCOCC2)cc1)Nc1ccc2ccccc2c1`, the inhibition was 41.9% (active).

As for `Cc1ccc(NC(=O)CCOc2ccccc2)cc1S(=O)(=O)Nc1ccccc1Cl`, the inhibition was 43.7% (active).

On to `CCOc1ccc(NC(=O)[C@H](C)NC(=O)C2CC(=O)N(c3ccc(OC)cc3)C2)cc1` (stereo partly specified), for which the inhibition is -6.36% (inactive).

`CCC(=O)Nc1nc(C)c(C(=O)Nc2cccc(Cl)c2)s1`: the inhibition is 2.36% (inactive).

For the compound `Cc1cc(-c2ccc(S(=O)(=O)N3CCN(c4cccc(C(F)(F)F)c4)CC3)s2)on1`, the inhibition is -2.35% (inactive).

Turning to `Cc1ccc(C(=O)N/N=C\c2cc(Br)c(Br)o2)cn1`, the inhibition is 3.87% (inactive).

For `CC(C)(CCl)C(=O)Nc1ccc(Sc2ccc(F)cc2)cc1`, the inhibition is 53.5% (active).

For `COC(=O)c1c(-c2cccs2)csc1NC(=O)CSc1ncnc2sc(C)c(C)c12`, the inhibition was 17.6% (inactive).

Turning to `CCCc1nn2c(=O)cc(CSCC(=O)Nc3cccc(C)c3)nc2s1`, the inhibition is 5.18% (inactive).

Regarding `COc1ccc(CS(=O)/C(Cl)=C(/Cl)C(=O)Nc2ccc(OC)nc2)cc1` (stereo unspecified), the inhibition is 41% (active).

For `CC1Cc2ccccc2N1CC(=O)Nc1ccc2c(c1)OC(F)(F)O2` (stereo unspecified), the inhibition is 20.8% (inactive).

As for `COc1ccc(CN2CCN(Cc3ccc(OC)c(OC)c3OC)CC2)cc1`, the inhibition was -1.36% (inactive).

On to `CCc1ccc(NC(=O)NC(C)c2ccc3c(c2)OCO3)cc1` (stereo unspecified), for which the inhibition was 2.45% (inactive).

Take `O=C(COc1ccc(-n2cnnn2)cc1)Nc1ccccc1Cl`: the inhibition is -7.79% (inactive).

In the case of `CCCC(NC(=O)c1ccco1)c1nc2ccccc2[nH]1` (stereo unspecified), the inhibition was 14.1% (inactive).

Turning to `Cc1ccc(C(=O)N/C(=C/c2cccs2)C(=O)N2CCCCC2)cc1`, the inhibition is 19.1% (inactive).

As to `CCCC1OC23CCCCC2C(C#N)(C#N)C1(C#N)C(=N)O3` (stereo unspecified), the inhibition is 13% (inactive).

On to `CC1=CC(C)(C)Nc2ccc(OC(=O)CN3C(=O)C4CCCCC4C3=O)cc21` (stereo unspecified), for which the inhibition was 42.7% (active).

Take `O=c1oc(-c2ccco2)nc2sc3c(c12)CCCCC3`: the inhibition was 41.5% (active).

Turning to `Cc1ccc2cc(C#N)c(NCCNC(=S)NCCCN3CCOCC3)nc2c1`, the inhibition was -0.527% (inactive).

As to `Cc1ccc(CNC(=O)CCC(=O)N2CC(C)Sc3ccccc32)cc1` (stereo unspecified), the inhibition was 28.3% (inactive).

Consider `COc1cccc(-c2nn(C)c3sc(C(=O)N4CCN(c5ccccc5)CC4)cc23)c1`, for which the inhibition was 24.7% (inactive).

`Cc1cccc(C(=O)N2CCC(c3nc4ccccc4s3)CC2)c1`: the inhibition was 20.6% (inactive).

Turning to `O=C(NCCc1ccco1)c1nn(Cc2ccccc2)c(=O)c2ccccc12`, the inhibition is 14.5% (inactive).

Consider `N/C(=N\OC(=O)CCc1ccccc1)c1ccc(Cl)cc1`, for which the inhibition was 65.2% (active).

In the case of `O=C(NCc1ccc2c(c1)OCO2)c1c(-c2ccsc2)sc2ccccc12`, the inhibition was 5.6% (inactive).

In the case of `CCC(=O)N1CCc2cc(S(=O)(=O)CCC(=O)N3CCN(c4ccccc4F)CC3)ccc21`, the inhibition was 22% (inactive).

With `COc1ccc(-c2nnc(SCC(=O)NC3CCCCC3)o2)cc1OC`, the inhibition was 17% (inactive).

In the case of `COc1ccc(C)cc1Nc1nc(C)nc2c1oc1ccccc12`, the inhibition is 40.7% (active).

On to `CSc1nnc(C2CCCN(CC(=O)Nc3ccccc3N3CCOCC3)C2)n1C(C)C` (stereo unspecified), for which the inhibition was -3.94% (inactive).

For `CNC(C)C#Cc1ccc2sc3cc(OC)c(OC)cc3c(=O)c2c1` (stereo unspecified), the inhibition is 43.4% (active).

Consider `COc1ccc(S(=O)(=O)NCCCc2ccccc2)cc1`, for which the inhibition is 19.3% (inactive).

Turning to `C=C(C)Cn1c(C)cc(C)c(S(=O)(=O)c2ccccc2C)c1=O`, the inhibition was 27.4% (inactive).

With `COc1ccc(Cl)cc1NC(=O)C(C)N1CCc2ccccc21` (stereo unspecified), the inhibition is 10.7% (inactive).

As to `CCc1nc2sc(C(=O)O)c(N)c2c2c1CCCC2`, the inhibition was -71.8% (inactive).

For the origin of these results see PubChem BioAssay AID463190 (Sanford-Burnham Center for Chemical Genomics, 2010).
